{"source": "PubChem BioAssay AID493168", "about": "(National Center for Advancing Translational Sciences (NCATS), 2011)", "note": "Inconclusive results are not listed. Entries that show only a call come without a potency. Active and inactive are the calls of the source. The call rests on the fitted dose curve; in most records, active means well fitted inhibition curve with a large enough effect; inconclusive means small, poorly fitted or top-dose-only effect, or effect the other way; inactive means flat fitted curve, though single readings scatter. Potency means the concentration at half of the fitted maximal effect.", "data": [{"biological_target": "Ubiquitin carboxyl-terminal hydrolase 2 (Homo sapiens) (UniProt O75604)", "sequence (O75604 whole entry, looked up)": "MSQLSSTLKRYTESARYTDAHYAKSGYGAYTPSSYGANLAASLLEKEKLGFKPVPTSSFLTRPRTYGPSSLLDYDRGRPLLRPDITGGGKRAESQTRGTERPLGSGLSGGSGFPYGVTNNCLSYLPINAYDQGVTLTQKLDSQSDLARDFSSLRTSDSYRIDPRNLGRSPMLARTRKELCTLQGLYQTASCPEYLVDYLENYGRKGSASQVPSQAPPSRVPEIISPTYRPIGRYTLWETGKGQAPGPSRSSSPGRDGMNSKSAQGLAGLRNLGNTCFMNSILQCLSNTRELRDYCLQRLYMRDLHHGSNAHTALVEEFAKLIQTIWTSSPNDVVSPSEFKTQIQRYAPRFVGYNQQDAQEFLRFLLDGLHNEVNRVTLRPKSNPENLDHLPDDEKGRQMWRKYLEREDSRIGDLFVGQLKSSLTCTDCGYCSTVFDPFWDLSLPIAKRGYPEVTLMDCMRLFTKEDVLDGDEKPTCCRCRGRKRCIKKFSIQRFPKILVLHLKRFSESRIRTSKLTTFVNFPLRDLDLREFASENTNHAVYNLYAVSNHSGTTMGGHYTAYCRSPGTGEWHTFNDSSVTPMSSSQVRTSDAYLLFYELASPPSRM", "experiment": "Confirmation Assay for Inhibitors of Ubiquitin-specific Protease USP2a Using CHOP2 as the Reporter; further: nearly all actives have a fitted effect of over 55% in size", "settings": "USP2 core, Ub-CHOP2 coupled reporter fluorescence; series mostly up to 38.3 µM", "description": "NIH Molecular Libraries Probe Centers Network [MLPCN] NIH Chemical Genomics Center [NCGC] MLSCN Grant: XO1-MH079852-01 PI Name: Nicholson, Ben. Progenra Inc, Malvern, PA NCGC Assay Overview: Homeostasis of cellular proteins is maintained through a combination of synthesis and degradation. The pathway that accounts for the majority of protein degradation is the ubiquitin-proteasomal pathway. Ubiquitin (Ub) is highly conserved in all cells and the generation of a multi-Ub chain typically targets proteins for degradation by the proteasome. However, ubiquitination is highly reversible and dynamic. Deubiquitination, the reverse process, is catalyzed through the action of enzymes referred to as isopeptidases or deubiquitinating enzymes (DUBs). This group of enzymes is collectively responsible for maintaining adequate pools of free ubiquitin and regulating the ubiquitination status of cellular proteins. The class of DUBs referred to as the ubiquitin-specific proteases (USP) family functions endoproteolytically to cleave Ub chains from a wide range of protein substrates. USP2a deubiquitinates fatty acid synthase (FASN) which has recently been identified as an emerging oncology target. To identify inhibitors of USP2a a cell-free assay was employed. […] The reporter enzyme chosen is an […] called CHOP2, which is activated when the Ub is cleaved by USP2. The free and now activated reporter can subsequently act on its reporter substrate. Thus, this coupled assay gives a fluorescent read-out at excitation/emission wavelengths of 485/531. The assay was developed by Progenra, Inc. and has been licensed for sale by LifeSensors, Inc. as Ub-CHOP2-Reporter-Kit (#PR1101).\nNCGC Assay Protocol Summary: The assay buffer, prepared fresh at the day of the assay, contains 20mM Tris-HCl pH 8.0, 2mM CaCl2, 2mM beta-Mercaptoethanol, 0.05% CHAPS. 3ul of 20nM (10nM final) USP2 core, which is stored on ice, is dispensed into a medium-binding black solid Kalypsys 1,536 well plate using the Kalypsys dispenser. The assay plate is then pinned with 23nL compound with the Kalypsys pintool in columns 5-48. The controls are pinned as follows: column 1 two-fold dilutions of 2M NEM in duplicate; column 2 2M NEM (final concentration 38.2mM); column 3&4 DMSO. The assay plate is incubated at RT for 30min. Subsequently, 1.5uL of 100nM (25nM final) Ub-CHOP2 and 1.5uL of 100nM (25nM final) Reporter Substrate (both stored on ice and protected from light) were dispensed into the plate using the Kalypsys dispenser. Plates were read after 60min RT incubation on a ViewLux (Perkin Elmer) plate reader using the following wavelengths Ex 485nm /Em 531nm. Data were normalized to the to AC100 inhibition (NEM). Concentration-response curves were fitted to the normalized data and the concentration-response curves were then classified based on curve quality (r2), response magnitude and degree of measured activity. The time zero reading was used to flag fluorescence artifacts. Keywords: ubiquitination, deubiquitination, proteases, profluorescent, MLSMR, MLPCN, NIH Roadmap, qHTS, NCGC", "values": [{"smiles": "COc1cc(C(c2c(C)[nH][nH]c2=O)c2c(C)[nH][nH]c2=O)ccc1OCc1ccc([N+](=O)[O-])cc1", "Potency": "inactive"}, {"smiles": "Cc1cccc(NCc2nc(-c3ccccc3)no2)c1", "Potency": "inactive"}, {"smiles": "O=C(NC12CC3CC(CC(C3)C1)C2)C1=COCCO1", "Potency": "inactive"}, {"smiles": "Cc1ccc(Nc2cc(C)nc(NCc3ccccc3)n2)cc1", "Potency": "inactive"}, {"smiles": "O=C(Oc1ccccc1C(=O)Nc1ccccc1)c1ccccc1Br", "Potency": "inactive"}, {"smiles": "O=C1CCCc2nc(N3CCN(c4ccccc4)CC3)ncc21", "Potency": "inactive"}, {"smiles": "O=C(COC(=O)c1cc(-c2ccc(Cl)s2)nc2ccccc12)NCc1ccco1", "Potency": "18.5 µM (active)"}, {"smiles": "Nc1c(C(=O)Nc2ccc3c(c2)OCCO3)nnn1CCc1ccccc1", "Potency": "inactive"}, {"smiles": "O=C(O)CCn1c(C2CCCCC2)nc2ccccc21", "Potency": "inactive"}, {"smiles": "CC(OC(=O)c1nsc(Cl)c1Cl)C(=O)NCc1ccco1", "note": "(stereo not given)", "Potency": "inactive"}, {"smiles": "COC(=O)c1ccc(CSc2ncnc3ccccc23)o1", "Potency": "inactive"}, {"smiles": "CC(C)CC(=O)NC(=S)Nc1nc(-c2ccc(Cl)cc2)cs1", "Potency": "inactive"}, {"smiles": "COc1ccc(CCN2C(=O)/C(=C\\c3ccco3)SC2=S)cc1OC", "Potency": "inactive"}, {"smiles": "O=C(CCNc1cccc(Cl)c1)c1ccco1", "Potency": "inactive"}, {"smiles": "COCc1c(C(=O)OCC(=O)c2c(N)n(CC(C)C)c(=O)n(C)c2=O)oc2ccccc12", "Potency": "inactive"}, {"smiles": "CCC(=O)c1ccc(OCC(=O)NC2CCN(Cc3ccccc3)CC2)cc1", "Potency": "inactive"}, {"smiles": "COc1ccc(C(=O)C[N+]2(C)CCOCC2)cc1", "Potency": "inactive"}, {"smiles": "Nc1ccc(C2=Nc3cccc4cccc(c34)N2)cc1", "Potency": "inactive"}, {"smiles": "O=S(=O)(c1ccccc1)N(CC1CO1)c1cc(Cl)ccc1Cl", "note": "(stereo not given)", "Potency": "inactive"}, {"smiles": "NC(=O)C[C@@H]1N[C@]2(C(=O)Nc3ccccc32)[C@@H]2C(=O)N(c3cc(C(F)(F)F)ccc3Cl)C(=O)[C@H]12", "Potency": "inactive"}, {"smiles": "Cc1ccc(S(=O)(=O)Nc2ccc(N3CCOCC3)cc2)cc1", "Potency": "inactive"}, {"smiles": "Cc1ccc(C(=O)O/N=C/c2c(C(F)(F)F)nn(C)c2Sc2ccc(Cl)cc2)cc1", "Potency": "inactive"}, {"smiles": "C#CCOCCOCCOCCNc1nc(N2CCN(C(=O)CCCCCCCCCCNC(=O)[C@@H](CCSC)n3cc(CCO)nn3)CC2)nc(N2CCN(C(=O)CCCCCCCCCCNC(=O)[C@H](CCCN=C(N)N)n3cc(C[C@@H](C)CC)nn3)CC2)n1", "Potency": "13.1 µM (active)"}, {"smiles": "Cc1ccc(N(CC(=O)N/N=C/c2ccco2)S(=O)(=O)c2ccccc2)cc1", "Potency": "inactive"}, {"smiles": "CCC(C(=O)NCc1ccccc1OC)n1nc(C)n2c(cc3occc32)c1=O", "note": "(stereo not given)", "Potency": "inactive"}, {"smiles": "Cc1ccc(/C=C2/SC(=S)N(c3ccc(S(=O)(=O)Nc4nccs4)cc3)C2=O)cc1", "Potency": "6.56 µM (active)"}, {"smiles": "C=CCSC1=N/C(=C\\C=C\\c2ccco2)C(=O)S1", "Potency": "inactive"}, {"smiles": "CCn1cc(C(=O)N2CCOCC2)c(=O)c2cc(S(=O)(=O)N(C)C)ccc21", "Potency": "inactive"}, {"smiles": "O=[N+]([O-])/C(C(Cl)=C(Cl)Cl)=C(\\Sc1ccccc1)N1CCCCC1", "Potency": "inactive"}, {"smiles": "O=C(COC(=O)c1cccc(S(=O)(=O)N2CCc3ccccc32)c1)NC1CCS(=O)(=O)C1", "note": "(stereo not given)", "Potency": "inactive"}, {"smiles": "CCc1cc(C(=O)N=Nc2c(O)[nH]c3ccc([N+](=O)[O-])cc23)c2ccccc2n1", "Potency": "14.7 µM (active)"}, {"smiles": "CCOc1ccccc1C(=O)NC1CC2CCCC(C1)N2C1CC1", "note": "(stereo not given)", "Potency": "inactive"}, {"smiles": "O=C(OCc1ccccc1)C1CCCN1C(=O)c1cccs1", "note": "(stereo not given)", "Potency": "inactive"}, {"smiles": "Cn1nc(CC(=O)NCc2ccc(F)cc2)c2ccccc2c1=O", "Potency": "inactive"}, {"smiles": "COc1ccc(/C=N/NC(=O)c2nn(-c3ccccc3)c(=O)c3c(N)scc23)cc1", "Potency": "inactive"}, {"smiles": "Cc1nc2n(n1)CC(O)CS2", "note": "(stereo not given)", "Potency": "inactive"}, {"smiles": "N#Cc1c(Nc2ccc(Cl)cc2)s[nH]c1=O", "Potency": "inactive"}, {"smiles": "Cn1c(SCc2nc3ccccc3s2)nnc1-c1cccs1", "Potency": "inactive"}, {"smiles": "CCN(CC)S(=O)(=O)c1ccc(-c2nnc(SCC(=O)Nc3ccc4c(c3)OCO4)o2)cc1", "Potency": "inactive"}, {"smiles": "Cn1cccc1CC(=O)N/N=C/C=C/c1ccco1", "Potency": "inactive"}]}]}
